Data taken from PubChem BioAssay (NCI).
About 79,000 compounds went through this panel and 15% of them were active in at least one assay; those are over-represented in the sample as a whole. No stated cut-off is given here; in the data, active means growth inhibition above about 70%; inactive means the rest.

Tests used:
[1] = NCI Yeast Anticancer Drug Screen. Data for the rad50 strain (AID 155);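 further: 0% = growth of vehicle-only cultures of the same strain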; details: S. cerevisiae rad50 strain growth inhibition; at 50.0 µM; stronger effect = higher value
Procedure, shortened: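 DNA repair mutant yeast, compound exposure, growth read-out; inhibition is taken relative to vehicle.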

[2] = NCI Yeast Anticancer Drug Screen. Data for the mec2-1 strain (AID 157); details: S. cerevisiae mec2-1 strain, at 50.0 µM, stronger effect = higher value
Procedure, shortened: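 Yeast mec2-1 mutant treated with compound. Readout: growth inhibition vs vehicle controls.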

[3] = NCI Yeast Anticancer Drug Screen. Data for the mlh1 rad18 strain (AID 175); details: S. cerevisiae mlh1 rad18 strain growth inhibition; at 50.0 µM; stronger effect = higher value
Procedure, shortened: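 Yeast w/ defined DNA-repair lesions; compound exposure; growth vs vehicle controls → % inhibition.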

[4] = NCI Yeast Anticancer Drug Screen. Data for the sgs1 mgt1 strain (AID 161);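 further: 0% = growth of cultures given vehicle only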; details: S. cerevisiae sgs1 mgt1 strain, at 50.0 µM, stronger effect = higher value
Procedure, shortened: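 Test agents were incubated with a DNA-repair-mutant yeast strain. Growth was then read and compared against vehicle-treated controls.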

[5] = NCI Yeast Anticancer Drug Screen. Data for the bub3 strain (AID 167); details: S. cerevisiae bub3 mutant strain, at 50.0 µM, stronger effect = higher value
Procedure, shortened: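 In this screen, a yeast mutant lacking normal mitotic checkpoint function is challenged with compound. Relative growth versus vehicle gives the inhibition value.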

Measured: growth inhibition

COc1ccc(/C=N\NC(=O)OC(C)(C)C)c(OC)c1OC
inactive: [1] -23.8% | [2] -33.4% | [3] -24.4%

N#[N+]c1c(O)cc(S(=O)(=O)O)c2ccccc12
inactive: [1] -21.6% | [2] -8.45% | [3] -10.4%

Cc1ccc(/C=N/Nc2nc3ccccc3s2)s1
inactive: [1] -24.5% | [2] -4% | [4] -9.55% | [3] -11.2%

Cc1ccc(F)cc1NC(=O)O/N=C(\Cl)C(C)C
inactive: [1] -17.9% | [2] -31.9% | [4] -5.7% | [5] 4.85% | [3] 55.6%

CC/C(Cl)=N\OC(=O)Nc1ccc(OC)cc1
inactive: [1] -5.35% | [2] -16.1% | [4] -3.3% | [3] -68.8%

O=C(O)CCNC(=O)c1ccccc1
inactive: [1] -6.2% | [2] -7.4% | [4] -20% | [5] 7.95% | [3] -12.8%

COc1cc(Oc2c(C)c(Cl)c(OC)c(Cl)c2OC)c2c(c1Cl)COC2=O
inactive: [1] 28.5% | [2] -6.45% | [4] 15.6% | [3] 22.8%

COc1cc2c3cc1Oc1c(OC)c(OC)cc4c1C(Cc1ccc(O)c(c1)-c1cc(ccc1OC)CC3N(C)CC2)N(C)CC4 (stereo not given)
inactive: [1] -1.25% | [2] -6.75% | [4] -2.15% | [3] -13.7%

COC(=O)c1cc(NC(=O)CC(=O)c2cccc(N)c2)cc(C(=O)OC)c1
inactive: [1] -3.8% | [2] -12.8% | [3] 8.4%
